High-throughput results from PubChem BioAssay.
Shown are actives, neighbours in structure and some others; about 1.1% of the full set was active somewhere.
HTR5A ag ctr: HTR5A agonists in luminescence cell assay, primary screen, counter-screen for OPRM1-OPRD1 heterodimer agonist project, full-deck HTS. activation, % at 9.3 µM. 5-hydroxytryptamine receptor 5A (Homo sapiens), P47898. actives 0.61% (n = 340,000). cell-based; in the data active = activation mostly above about 9.5%, no sharp cut-off; inactive = mostly below about 7.6%;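 note: 0% = cells with vehicle only and 100% = reference agonist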
OPRM1-OPRD1 inv: inverse agonists of MOR-DOR heterodimerization, primary screen, cell-based, luminescence; Mu-type opioid receptor (Homo sapiens) + Delta-type opioid receptor (Homo sapiens), …; cell-based MOR-DOR heterodimer luminescence, inverse agonism; inhibition, % at 9.3 µM; actives 0.21% (n = 340,000); AID 504357, 2011; in the data active = inhibition above about 22%, passing the limit was not always enough;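 note: 0% = cells with DMSO and 100% = wells without cells with DMSO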
Target sequence (P35372 whole entry, looked up): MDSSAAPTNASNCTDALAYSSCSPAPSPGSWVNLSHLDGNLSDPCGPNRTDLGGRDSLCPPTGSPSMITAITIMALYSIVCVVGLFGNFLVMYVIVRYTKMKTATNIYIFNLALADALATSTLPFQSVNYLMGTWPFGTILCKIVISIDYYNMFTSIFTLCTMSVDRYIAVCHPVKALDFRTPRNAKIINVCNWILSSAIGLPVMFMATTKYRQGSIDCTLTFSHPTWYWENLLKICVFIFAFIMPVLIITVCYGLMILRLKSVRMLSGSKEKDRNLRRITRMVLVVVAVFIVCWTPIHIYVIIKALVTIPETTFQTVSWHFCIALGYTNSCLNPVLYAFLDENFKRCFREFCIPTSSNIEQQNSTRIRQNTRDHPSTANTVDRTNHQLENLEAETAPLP
Target sequence (P41143 whole entry, looked up): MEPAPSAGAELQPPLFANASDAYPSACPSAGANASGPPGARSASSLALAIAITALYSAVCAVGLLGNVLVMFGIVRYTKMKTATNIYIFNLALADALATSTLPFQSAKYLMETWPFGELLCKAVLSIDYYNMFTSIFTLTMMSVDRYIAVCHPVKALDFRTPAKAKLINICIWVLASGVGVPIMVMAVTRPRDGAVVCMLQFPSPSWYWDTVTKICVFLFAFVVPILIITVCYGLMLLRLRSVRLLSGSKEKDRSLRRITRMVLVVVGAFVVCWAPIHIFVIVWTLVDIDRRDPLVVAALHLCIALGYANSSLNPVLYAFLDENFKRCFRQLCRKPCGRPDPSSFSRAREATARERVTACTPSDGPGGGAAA
MOR-DOR ag-1: agonists of OPRM1-OPRD1 heterodimerization, primary screen, cell-based, luminescence; Mu-type opioid receptor (Homo sapiens) + Delta-type opioid receptor (Homo sapiens), …; cells; activation, % at 9.3 µM; actives 0.3% (n = 340,000);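 note: 0% = vehicle-treated cells and 100% = reference agonist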
HTR5A inv ctr: HTR5A inverse agonists in luminescence cell assay, primary screen, counter-screen for OPRM1-OPRD1 heterodimer inverse agonist project, full-deck HTS | HTR5A cell line, inverse agonism | actives 0.083% (n = 340,000) | inhibition, % at 9.3 µM; in the data active = inhibition mostly above about 23%, no sharp cut-off; inactive = mostly below about 18%;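 note: 0% = cells with DMSO and 100% = no-cell wells with DMSO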
MOR-DOR ag-2: OPRM1-OPRD1 heterodimerization promoters, counter-screen for HTR5A agonist project, cell-based, luminescence. shares compounds with HTR5A ag ctr. U2OS counter-screen cells, complementation luminescence, 3 h. activation, % at 9.3 µM. actives 13% (n = 800). AID 504913, 2011
HTR5A ag conf: HTR5A agonists, retest of hits, confirmation, cell-based, luminescence. shares compounds with HTR5A ag ctr. HTR5A agonist cell assay. activation, % at 9.3 µM. actives 17% (n = 800); in the data active = activation above about 17%;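 note: 0% = cells with vehicle only and 100% = full reference agonist response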
* hit, by the source's call. Cut-off read from the data, not from the text of the source, unless noted: active = activation above about 18%; inactive = the rest.

What do the screens show for `O=C(NCCc1nc(-c2ccccc2Cl)no1)c1ccccc1`?
HTR5A ag ctr: 3; OPRM1-OPRD1 inv: 9; MOR-DOR ag-1: -2; HTR5A inv ctr: -8

Results for CN(c1ccc(OCC(=O)N2CCCC2)cc1)S(=O)(=O)c1ccc(Cl)cc1 ?
HTR5A ag ctr: 17*; OPRM1-OPRD1 inv: 11; MOR-DOR ag-1: -3; HTR5A inv ctr: -41; MOR-DOR ag-2: 1; HTR5A ag conf: -2

What do the screens show for `CC(C)C(OC(=O)CN1C(=O)c2ccccc2C1=O)C(=O)NC1CCCCC1` (centres undefined)?
HTR5A ag ctr: 15*; OPRM1-OPRD1 inv: 7; MOR-DOR ag-1: -1; HTR5A inv ctr: -42; MOR-DOR ag-2: 9; HTR5A ag conf: 6

Results for Cc1cccc(C)c1OCC(=O)OC/C(O)=C(\C#N)c1nc2ccccc2[nH]1 ?
HTR5A ag ctr: 8; OPRM1-OPRD1 inv: -89; MOR-DOR ag-1: 17; HTR5A inv ctr: -7

What do the screens show for `CC(=O)c1cccc(NC(=O)C(C)OC(=O)c2cccc(-n3cnnn3)c2)c1` (centres undefined)?
HTR5A ag ctr: -5; OPRM1-OPRD1 inv: -1; MOR-DOR ag-1: 0; HTR5A inv ctr: 14

Results for COc1ccc(NC(=O)CC2C(=O)N(Cc3ccccc3)C(=S)N2CCN2CCOCC2)cc1 (centres undefined) ?
HTR5A ag ctr: 1; OPRM1-OPRD1 inv: -5; MOR-DOR ag-1: 1; HTR5A inv ctr: -4

Results for O=S1(=O)CCN2N=C(C34CC5CC(CC(C5)C3)C4)SC2=N1 ?
HTR5A ag ctr: 18*; OPRM1-OPRD1 inv: -2; MOR-DOR ag-1: 0; HTR5A inv ctr: 6; MOR-DOR ag-2: 1; HTR5A ag conf: -2

What do the screens show for `COC(=O)c1c(N2C(=O)Nc3ccccc3N2O)sc(C)c1C`?
HTR5A ag ctr: 2; OPRM1-OPRD1 inv: 6; MOR-DOR ag-1: -1; HTR5A inv ctr: 3

What do the screens show for `Nc1ccc(C(=O)C(=O)c2ccc(N)cc2)cc1`?
HTR5A ag ctr: -1; OPRM1-OPRD1 inv: 13; MOR-DOR ag-1: -2; HTR5A inv ctr: 2

What do the screens show for `O=S(=O)(N/N=C\C=C\c1ccccc1)c1ccc(Cl)cc1`?
HTR5A ag ctr: 28*; OPRM1-OPRD1 inv: -43; MOR-DOR ag-1: 8; HTR5A inv ctr: -106; MOR-DOR ag-2: 4; HTR5A ag conf: 43*

Results for COc1ccc2[nH]c3c(c2c1)CCNC3(C)CCc1ccc(Cl)nc1 (centres undefined) ?
HTR5A ag ctr: 21*; OPRM1-OPRD1 inv: 5; MOR-DOR ag-1: -1; HTR5A inv ctr: -81; MOR-DOR ag-2: 2; HTR5A ag conf: 34*

Results for CNC(=O)CCCCC(=O)N/N=C/c1ccc(Cl)cc1Cl ?
HTR5A ag ctr: 15*; OPRM1-OPRD1 inv: 3; MOR-DOR ag-1: -1; HTR5A inv ctr: -10; MOR-DOR ag-2: 31*; HTR5A ag conf: -2

Results for COc1cccc(CNC(=O)CCc2nnc3ccc(NCCCN4CCCC4=O)nn23)c1 ?
HTR5A ag ctr: 17*; OPRM1-OPRD1 inv: -8; MOR-DOR ag-1: 2; HTR5A inv ctr: -16; MOR-DOR ag-2: 0; HTR5A ag conf: 0

How did C/C(=N\NC(=O)c1ccccc1O)c1ccc(Br)s1 do in these assays?
HTR5A ag ctr: 15*; OPRM1-OPRD1 inv: 20; MOR-DOR ag-1: -4; HTR5A inv ctr: -54; MOR-DOR ag-2: 0; HTR5A ag conf: 28*

What do the screens show for `Cc1nc(Nc2ccc(Cl)cc2)c(C#N)c(=O)[nH]1`?
HTR5A ag ctr: 16*; OPRM1-OPRD1 inv: 12; MOR-DOR ag-1: -2; HTR5A inv ctr: -43; MOR-DOR ag-2: 0; HTR5A ag conf: 2

What do the screens show for `O=C(NCCc1ccncc1)Nc1ccc(Cl)c(Cl)c1`?
HTR5A ag ctr: 0; OPRM1-OPRD1 inv: -12; MOR-DOR ag-1: 2; HTR5A inv ctr: 36

Results for COc1ccc(CNC(=O)C2CCN(S(=O)(=O)c3ccccc3)CC2)cc1 ?
HTR5A ag ctr: 21*; OPRM1-OPRD1 inv: 6; MOR-DOR ag-1: -1; HTR5A inv ctr: -50; MOR-DOR ag-2: 3; HTR5A ag conf: 1

Results for COc1ccc(C)cc1NC(=O)COC(=O)c1ccc2c(c1)OCCO2 ?
HTR5A ag ctr: 19*; OPRM1-OPRD1 inv: -36; MOR-DOR ag-1: 9; HTR5A inv ctr: -47; MOR-DOR ag-2: -1; HTR5A ag conf: 0

What do the screens show for `CCOC(=O)C1CCN(C(=O)C2CCN(C(=O)c3ccc([N+](=O)[O-])cc3)CC2)CC1`?
HTR5A ag ctr: 6; OPRM1-OPRD1 inv: 26; MOR-DOR ag-1: -5; HTR5A inv ctr: -13

What do the screens show for `Cn1cccc1Cc1nnc(SCC(=O)NC2CCCC2)n1-c1ccc(F)cc1`?
HTR5A ag ctr: 1; OPRM1-OPRD1 inv: 12; MOR-DOR ag-1: -2; HTR5A inv ctr: -4

Results for c1ccc2c(CC3=NCCN3)cccc2c1 ?
HTR5A ag ctr: 4; OPRM1-OPRD1 inv: 3; MOR-DOR ag-1: -1; HTR5A inv ctr: -13

Results for CCNC(=S)NNc1nncc2ccccc12 ?
HTR5A ag ctr: 16*; OPRM1-OPRD1 inv: 12; MOR-DOR ag-1: -3; HTR5A inv ctr: -41; MOR-DOR ag-2: 36*; HTR5A ag conf: -3

Results for Cc1ccc(C(=O)c2c3ccc([N+](=O)[O-])cc3[n+]([O-])n2CCCC(N)=O)cc1 ?
HTR5A ag ctr: 17*; OPRM1-OPRD1 inv: -28; MOR-DOR ag-1: 5; HTR5A inv ctr: -43; MOR-DOR ag-2: -1; HTR5A ag conf: 0

Results for Cc1cc(NC(=O)C2CCCCC2C(=O)O)ccc1NC(=O)c1ccccc1 (centres undefined) ?
HTR5A ag ctr: 2; OPRM1-OPRD1 inv: 5; MOR-DOR ag-1: -1; HTR5A inv ctr: -6

What do the screens show for `CCOCCCNC(=O)c1ccc(OC2CCN(C(C)=O)CC2)c(OC)c1`?
HTR5A ag ctr: -5; OPRM1-OPRD1 inv: 10; MOR-DOR ag-1: -2; HTR5A inv ctr: -9

What do the screens show for `COc1ccc(N(Cc2ccccc2)S(=O)(=O)c2cccc(C(=O)Nc3ccccn3)c2)cc1`?
HTR5A ag ctr: 19*; OPRM1-OPRD1 inv: 15; MOR-DOR ag-1: -4; HTR5A inv ctr: -48; MOR-DOR ag-2: 4; HTR5A ag conf: 1

How did CCOC(=O)c1c(C)[nH]c(C(=O)CSc2ccc(Cl)cc2)c1C do in these assays?
HTR5A ag ctr: 15*; OPRM1-OPRD1 inv: -13; MOR-DOR ag-1: 2; HTR5A inv ctr: -30; MOR-DOR ag-2: 4; HTR5A ag conf: 9
